Data from PubChem BioAssay (EPA / NIEHS).
Values joined by “and” are separate entries in the source; they are usually repeats but may differ in a detail not shown here. Equal values may be shown once. Active and inactive are the calls of the source. The calls were made as follows: active = hit-call score of the fitted dose curve at least 0.9, where 1 is the maximum; inactive = score below 0.9.

What was measured:
[1] = read-out: Interleukin-8 (IL8), CXCL8 (gene 3576); test: BSK_CASM3C_IL8: BioMAP Diversity Plus: CASM3C Assay for Interleukin-8 (IL8) Biomarker Activity (AID 2283042); conditions: primary human coronary artery smooth muscle cells; actives raise or lower the signal;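 also: IL-8 protein level quantified by ELISA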
[2] = read-out: Human Leukocyte Antigen - DR isotype (HLADR), HLA-DRA (gene 3122); test: BSK_CASM3C_HLADR: BioMAP Diversity Plus: CASM3C Assay for Human Leukocyte Antigen - DR isotype (HLADR) Biomarker Activity (AID 2283043); conditions: primary human coronary artery smooth muscle cells; actives raise or lower the signal;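 also: cell-surface HLA-DR protein level quantified by ELISA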
[3] = read-out: Macrophage colony-stimulating factor (MCSF), CSF1 (gene 1435); test: BSK_CASM3C_MCSF: BioMAP Diversity Plus: CASM3C Assay for Macrophage colony-stimulating factor (MCSF) Biomarker Activity (AID 2283044); conditions: primary human coronary artery smooth muscle cells; actives raise or lower the signal;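 also: M-CSF protein amount quantified by ELISA after 24 h exposure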
[4] = read-out: Low-density lipoprotein receptor (LDLR), LDLR (gene 3949); test: BSK_CASM3C_LDLR: BioMAP Diversity Plus: CASM3C Assay for Low-density lipoprotein receptor (LDLR) Biomarker Activity (AID 2283045); conditions: primary human coronary artery smooth muscle cells; actives raise or lower the signal;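 also: LDLR protein level on the cell surface quantified by ELISA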
[5] = read-out: Monocyte Chemoattractant Protein-1 (MCP1), CCL2 (gene 6347); test: BSK_CASM3C_MCP1: BioMAP Diversity Plus: CASM3C Assay for Monocyte Chemoattractant Protein-1 (MCP1) Biomarker Activity (AID 2283046); conditions: primary human coronary artery smooth muscle cells; actives raise or lower the signal;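 also: MCP-1 level quantified by ELISA 24 h after dosing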
[6] = BSK_CASM3C_Proliferation: Cell Proliferation Assessment in the BioMAP Diversity Plus: CASM3C Assay (AID 2283047); conditions: primary human coronary artery smooth muscle cells;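 also: sulforhodamine B total protein stain as relative cell number at 560 nm; sub-confluent cells exposed 48 h before staining; fitted both ways against DMSO so gain or loss of cell number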
[7] = read-out: Monokine induced gamma interferon (MIG), CXCL9 (gene 4283); test: BSK_CASM3C_MIG: BioMAP Diversity Plus: CASM3C Assay for Monokine induced gamma interferon (MIG) Biomarker Activity (AID 2283048); conditions: primary human coronary artery smooth muscle cells; actives raise or lower the signal;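 also: MIG protein level measured by ELISA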
[8] = read-out: serum amyloid A (SAA), SAA1 (gene 6288); test: BSK_CASM3C_SAA: BioMAP Diversity Plus: CASM3C Assay for serum amyloid A (SAA) Biomarker Activity (AID 2283049); conditions: primary human coronary artery smooth muscle cells; actives raise or lower the signal;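 also: SAA protein level quantified by ELISA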
[9] = BSK_CASM3C_SRB: Viability Assessment in the BioMAP Diversity Plus: CASM3C Assay (AID 2283050); conditions: primary human coronary artery smooth muscle cells;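 also: total protein by SRB staining as cytotoxicity measure in parallel cultures; cells exposed to compound for 24 h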
[10] = read-out: Thrombomodulin, THBD (gene 7056); test: BSK_CASM3C_Thrombomodulin: BioMAP Diversity Plus: CASM3C Assay for Thrombomodulin Biomarker Activity (AID 2283051); conditions: primary human coronary artery smooth muscle cells; actives raise or lower the signal;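 also: thrombomodulin protein level measured by ELISA 24 h after dosing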
[11] = read-out: Tissue Factor, F3 (gene 2152); test: BSK_CASM3C_TissueFactor: BioMAP Diversity Plus: CASM3C Assay for Tissue Factor Biomarker Activity (AID 2283052); conditions: primary human coronary artery smooth muscle cells; actives raise or lower the signal;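 also: cell surface tissue factor protein level read by ELISA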
[12] = read-out: Interferon-gamma inducible Protein 10 (IP10), CXCL10 (gene 3627); test: BSK_hDFCGF_IP10: BioMAP Diversity Plus: hDFCGF Assay for Interferon-gamma inducible Protein 10 (IP10) Biomarker Activity (AID 2283053); conditions: primary human foreskin fibroblasts; actives raise or lower the signal
How it was run: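 Cells: human dermal foreskin fibroblasts. Exposure: 24 h post-dosing. Detection: IP-10 ELISA, with values expressed against DMSO controls and fitted in both directions.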

[13] = read-out: Urokinase-type plasminogen activator receptor (uPAR), PLAUR (gene 5329); test: BSK_CASM3C_uPAR: BioMAP Diversity Plus: CASM3C Assay for Urokinase-type plasminogen activator receptor (uPAR) Biomarker Activity (AID 2283054); conditions: primary human coronary artery smooth muscle cells; actives raise or lower the signal;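 also: cell-surface uPAR protein level quantified by ELISA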
[14] = read-out: Vascular cell adhesion molecule 1 (VCAM1), VCAM1 (gene 7412); test: BSK_CASM3C_VCAM1: BioMAP Diversity Plus: CASM3C Assay for Vascular cell adhesion molecule 1 (VCAM1) Biomarker Activity (AID 2283055); conditions: primary human coronary artery smooth muscle cells; actives raise or lower the signal;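 also: VCAM-1 protein level quantified by ELISA on the cells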
[15] = read-out: Collagen III, COL3A1 (gene 1281); test: BSK_hDFCGF_CollagenIII: BioMAP Diversity Plus: hDFCGF Assay for Collagen III Biomarker Activity (AID 2283056); conditions: primary human foreskin fibroblasts; actives raise or lower the signal
How it was run: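 Cells: human foreskin fibroblasts, primary. Dosing followed by 24 h incubation, then ELISA for collagen III. Both increases and decreases scored relative to DMSO.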

[16] = read-out: Epidermal growth factor receptor (EGFR), EGFR (gene 1956); test: BSK_hDFCGF_EGFR: BioMAP Diversity Plus: hDFCGF Assay for Epidermal growth factor receptor (EGFR) Biomarker Activity (AID 2283057); conditions: primary human foreskin fibroblasts; actives raise or lower the signal
How it was run: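 Dosing human primary skin fibroblasts, then measuring surface EGFR by ELISA at 24 h, gives the endpoint; gains and losses relative to DMSO were fitted in both directions.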

[17] = read-out: Interleukin-8 (IL8), CXCL8 (gene 3576); test: BSK_hDFCGF_IL8: BioMAP Diversity Plus: hDFCGF Assay for Interleukin-8 (IL8) Biomarker Activity (AID 2283058); conditions: primary human foreskin fibroblasts; actives raise or lower the signal
How it was run: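 IL-8 levels from compound-treated primary human fibroblasts were read by ELISA at 24 h, with DMSO serving as baseline for bidirectional fitting.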

[18] = BSK_hDFCGF_Proliferation: Cell Proliferation Assessment in the BioMAP Diversity Plus: hDFCGF Assay (AID 2283059); conditions: primary human foreskin fibroblasts;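 also: curves fitted for both rise and fall of signal versus DMSO baseline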
How it was run: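 Sub-confluent human foreskin fibroblast cultures receive test chemical […]. Relative cell number is quantified by sulforhodamine B staining (0.1%, after 10% TCA fixation) at 560 nm, with bidirectional fitting referenced to DMSO.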

[19] = read-out: Macrophage colony-stimulating factor (MCSF), CSF1 (gene 1435); test: BSK_hDFCGF_MCSF: BioMAP Diversity Plus: hDFCGF Assay for Macrophage colony-stimulating factor (MCSF) Biomarker Activity (AID 2283060); conditions: primary human foreskin fibroblasts; actives raise or lower the signal
How it was run: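 M-CSF levels, determined by ELISA, are taken at 24 h after dosing human skin fibroblasts. Responses in either direction are fitted with DMSO serving as the baseline.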

[20] = BSK_hDFCGF_SRB: Viability Assessment in the BioMAP Diversity Plus: hDFCGF Assay (AID 2283061); conditions: primary human foreskin fibroblasts;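 also: cells exposed to compound for 24 h before the read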
How it was run: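 Cells were dosed with test chemical, cultured 24 h, fixed with 10% TCA, then stained with 0.1% SRB and read at 560 nm. The fibroblasts were human foreskin primary cells, and DMSO served as baseline.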

Measured: AC50

OC[C@H]1O[C@H](O[C@]2(CCl)O[C@H](CCl)[C@@H](O)[C@@H]2O)[C@H](O)[C@@H](O)[C@H]1Cl
inactive: all assays above

Cc1cc(C2(c3cc(C)c(O)cc3C)OS(=O)(=O)c3ccccc32)c(C)cc1O
inactive: all assays above

C=C[Si](OCC)(OCC)OCC
active: [18] 29.2 µM
inactive: all other assays above

O=C1CCCCCCCCCCCCCCO1
inactive: [12] | [16] | [17] | [20]
active: [1] 36.8 µM | [2] 28.4 µM | [3] 29 µM | [4] 30 µM | [5] 31 µM | [6] 20 µM | [7] 32.6 µM | [8] 29.8 µM | [9] 30.9 µM | [10] 27.8 µM | [11] 28.7 µM | [13] 31.9 µM | [14] 28 µM | [15] 11.4 µM | [18] 2.99 µM | [19] 9.4 µM

CN(CCOc1ccc(CC2SC(=O)NC2=O)cc1)c1ccccn1 (configuration not stated)
active: [4] 4.98 µM | [11] 5.59 µM | [12] 0.0536 µM | [18] 13.3 µM | [19] 0.0484 µM
inactive: all other assays above

O=C=NC1CCC(CC2CCC(N=C=O)CC2)CC1 (configuration not stated)
active: [4] 0.0156 µM | [6] 0.0151 µM | [18] 28.5 µM | [19] 4.84 µM
inactive: all other assays above

O=C1OC2(c3cc(Br)c(O)c(Br)c3Oc3c2cc(Br)c(O)c3Br)c2c(Cl)c(Cl)c(Cl)c(Cl)c21
active: [5] 0.0114 µM | [12] 20.8 µM | [14] 9.53 µM | [15] 4.38 µM | [16] 1.96 µM | [17] 22 µM | [18] 4.03 µM | [19] 1.56 µM | [20] 6.54 µM
inactive: all other assays above

Nc1cc([N+](=O)[O-])ccc1Cl
inactive: all assays above

O=C(O)c1cn(-c2ccc(F)cc2)c2cc(N3CCNCC3)c(F)cc2c1=O
inactive: all assays above

O=C(O)c1ccc([N+](=O)[O-])cc1
inactive: all assays above

O=C(O)C[C@H](O)C[C@H](O)/C=C/c1c(C2CC2)nc2ccccc2c1-c1ccc(F)cc1
active: [3] 0.0636 µM | [5] 0.0117 µM | [6] 0.129 µM | [10] 0.0287 µM | [11] 0.0041 µM | [14] 0.0041 µM | [18] 0.992 µM
inactive: all other assays above

CCCCCCCCC=O
inactive: all assays above

Cc1ccc2n[nH]nc2c1
inactive: all assays above

c1ccc2c(c1)c1cccc3ccc4cccc2c4c31
not listed: [4]
inactive: all other assays above

BrC1CCC(Br)C(Br)CCC(Br)C(Br)CCC1Br (configuration not stated)
active: [6] 0.11 µM | [18] 1.33 µM | [19] 4.61 µM | [20] 1.5 µM
inactive: all other assays above

C=CCOC(=O)CCC1CCCCC1
active: [18] 30.8 µM and 37.8 µM
inactive: all other assays above

c1ccc2sc(SN(C3CCCCC3)C3CCCCC3)nc2c1
active: [6] 0.117 µM | [10] 3 µM | [18] 2.77 µM | [19] 0.951 µM | [20] 4.26 µM
inactive: all other assays above

NCCNCCN
inactive: all assays above

N#Cc1ccc(CC(=NNC(=O)Nc2ccc(OC(F)(F)F)cc2)c2cccc(C(F)(F)F)c2)cc1
inactive: all assays above

OC1OC[C@@H](O)[C@H](O)[C@H]1O (some centres not stated)
inactive: all assays above

CC(=O)Nc1ccccc1O
active: [13] 0.124 µM
inactive: all other assays above

COC(=O)c1ccc(C)cc1
inactive: all assays above

C#C[C@]1(O)CC[C@H]2[C@@H]3CCC4=Cc5oncc5C[C@]4(C)[C@H]3CC[C@@]21C
active: [4] 33.9 µM | [5] 0.92 µM | [6] 3.97 µM | [9] 20 µM | [14] 25 µM
inactive: all other assays above

CCCCC(CC)COC(=O)/C=C\C(=O)OCC(CC)CCCC (configuration not stated)
active: [14] 20 µM | [18] 10.5 µM
inactive: all other assays above

CCCCC/C=C/C=C/C=O
inactive: [1] | [4] | [7] | [8] | [10] | [16]
active: [2] 23.7 µM | [3] 20 µM | [5] 36.1 µM | [6] 30.3 µM | [9] 32.3 µM | [11] 30.8 µM | [12] 14.5 µM | [13] 32.9 µM | [14] 20 µM | [15] 10.8 µM | [17] 30.1 µM | [18] 4.99 µM | [19] 10.7 µM | [20] 12.7 µM

O=C(O)c1cn(C2CC2)c2cc(N3CCNCC3)c(F)cc2c1=O
not listed: [3] | [19]
inactive: all other assays above
